According to the supplement of paper PMC6555819:

Test system: LXRb homodimer (NR concentration 270 nM)
Assay: PBM binding z-score (relative to random genomic background probes); higher = stronger binding; sequences stand for … in GC…GCGATTGACAGCGTAGAATGAAGG
How it was run: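 Antibodies against each partner of ligand-free nuclear receptor dimers (one per run) detected binding on custom Agilent 4×180K protein-binding microarrays after 1 h incubation. The double-stranded probes had 34-nt variable regions carrying direct-repeat seeds, single-nucleotide variants, half-site ablations and random human genomic background sequences. Binding z-scores, from regression-normalized fluorescence, use the random background probes as reference.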

Q: CGTCCAAGGTCAAGGTCGGTGAAAGAGACTCGAA was tested. Which PBM binding z-score did it give?
A: The PBM binding z-score was 0.00899.

Q: For TCTTGTAGATCAATAGAGGTTCAGAAAGTGCGCT, which PBM binding z-score is on record?
A: Its PBM binding z-score is -0.193.

Q: For CCTACTGGGCCAACGTCATTGATCAGTCAAAGCA, which PBM binding z-score is on record?
A: The PBM binding z-score was -0.8.

Q: For AGAACGAGGGCACGCAGAGTTGATAGCAGAGTAG, which PBM binding z-score is on record?
A: The PBM binding z-score was -0.647.

Q: How did the PBM binding z-score turn out when GCCTATAGGTAATACAAGGTGAAAGTCCGATTGT was run?
A: The PBM binding z-score was -0.465.

Q: TAGCCTAGGTCATTGGGCGAGTATAGTACGCATC was tested. Which PBM binding z-score did it give?
A: The PBM binding z-score was 0.053.

Q: With ACAGACAGGTGAGTGAAGGTAACTAAGCTGGACG as the sequence, how does the PBM binding z-score read?
A: The PBM binding z-score was -0.463.

Q: With TTACCAAGTTGAGCTGAGGTCGTTGATCCAACTC as the sequence, how does the PBM binding z-score read?
A: Its PBM binding z-score is -0.873.

Q: With TGAGTGAGGTTAAAGATCAGGGAACGTGGCGTCG as the sequence, how does the PBM binding z-score read?
A: Its PBM binding z-score is 1.13.

Q: How did the PBM binding z-score turn out when CCTCGGAGGACTGAAGGTCAGAGCTGTCCGCTTT was run?
A: Its PBM binding z-score is -0.722.

Q: With CCTACTGGGCCACGGTCATTGATCAGTCAAAGCA as the sequence, how does the PBM binding z-score read?
A: Its PBM binding z-score is -0.712.

Q: For GGAACGAGGACATTCGAGTTGATAGCATGGCGAT, which PBM binding z-score is on record?
A: The PBM binding z-score was -0.703.

Q: Which PBM binding z-score does the source give for CTACCAAGGAGAACAAGGTCGTTGATTACTATTC here?
A: The PBM binding z-score was 0.011.

Q: With TCGAGTAGGTTGGGGGCATTCAGAATGGCGTCGA as the sequence, how does the PBM binding z-score read?
A: The PBM binding z-score was 6.82.

Q: CCAGATAGGTGAAAGGTAACTCAGTCTGGTACGC was tested. Which PBM binding z-score did it give?
A: Its PBM binding z-score is -0.143.

Q: With ACTCGGAGGACAAAGGCCAGAGCTACGCCAGTGA as the sequence, how does the PBM binding z-score read?
A: Its PBM binding z-score is -0.835.

Q: With CAAACTAGGTCAAGTTCAAAGTCGGTTTGTGCCA as the sequence, how does the PBM binding z-score read?
A: Its PBM binding z-score is 1.37.

Q: Which PBM binding z-score does the source give for GTACCAAGGTGGATAGGTCGTTGATGAGTAGGCG here?
A: The PBM binding z-score was -0.708.

Q: Which PBM binding z-score does the source give for TCTGCTCGGTCAGTTGGTCAGCTAACGAGCTGCC here?
A: The PBM binding z-score was 0.134.

Q: For CATACAGTGTCAGCTAGGCCAGAGTAGGGACGGC, which PBM binding z-score is on record?
A: The PBM binding z-score was 0.0378.

Q: For CGTCCAAGGACAAAGGTCAGTGAAGAGATGACGG, which PBM binding z-score is on record?
A: The PBM binding z-score was -0.0848.

Q: How did the PBM binding z-score turn out when TCTATTACTTGATTAGGGCAACCGAAACAGCGGA was run?
A: The PBM binding z-score was 0.945.
